# Results published in PubChem BioAssay (NCATS).
# Records with an inconclusive call do not appear. A call without a number means that no potency is given here. Unmarked numbers belong to inactive results. Active and inactive are the calls of the source. Unless noted, calls follow the shape of the full dose curve.
# Tests used:
# [1] = NS1 protein of Zika virus - qHTS assay to identify small molecule inhibitors in human HEK 293 cells (AID 1347053; active = well fitted curve in the direction sought with a large enough effect; an effect the other way counts as inactive or inconclusive; also: series mostly up to about 46 µM; nearly all actives have a fitted effect of over 55% in size)
# Outline: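 TR-FRET signal from two anti-ZIKV NS1 antibodies quantified NS1 in HEK 293 cells 24 h after MR766 infection at MOI = 0.5; compounds were added 1 h before virus. Uninfected cells and infected cells defined the NS1 normalization range.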
# [2] = qHTS for Inhibitors of the Functional Ribonucleoprotein Complex (vRNP) of Lassa (LASV) Arenavirus: LASV Primary Screen - GLuc reporter signal (AID 1347082; calls by dose curve; tested in HEK293 reporter line; also: series mostly up to about 57 µM; nearly all actives have a fitted effect of over 60% in size)
# [3] = qHTS for Inhibitors of the Functional Ribonucleoprotein Complex (vRNP) of Lassa (LASV) Arenavirus: Viability assay - alamar blue signal for LASV Primary Screen (AID 1347083; calls by dose curve; tested in HEK293 reporter line; also: nearly all actives have a fitted effect of over 80% in size; also: potency is read from the fitted curve at half-maximal effect; as to activity change, negative = reduced viability: series mostly up to about 57 µM)
# [4] = qHTS for Inhibitors of the Functional Ribonucleoprotein Complex (vRNP) of Lymphocytic Choriomeningitis Arenaviruses (LCMV): Viability assay - alamar blue signal for LCMV Primary Screen (AID 1347085; calls by dose curve; tested in HEK293 reporter line; also: nearly all actives have a fitted effect of over 80% in size; also: potency is read from the fitted curve at half-maximal effect; as to activity change, negative = lower viability: series mostly up to about 57 µM)
# [5] = target: Nucleoprotein (Lymphocytic choriomeningitis virus (strain Armstrong)) (UniProt P09992); assay: qHTS for Inhibitors of the Functional Ribonucleoprotein Complex (vRNP) of Lymphocytic Choriomeningitis Arenaviruses (LCMV): LCMV Primary Screen - GLuc reporter signal (AID 1347086); also: series mostly up to about 57 µM; nearly all actives have a fitted effect of over 70% in size
# [6] = qHTS of pediatric cancer cell lines to identify multiple opportunities for drug repurposing: Primary screen for SJ-GBM2 cells (AID 1347091; active = well fitted curve in the direction sought with a large enough effect; an effect the other way counts as inactive or inconclusive)
# Outline: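 Eight- or eleven-point concentration series, 48 h treatment at 37 degrees C in growth media; readout CellTiter-Glo luminescence. Potency and efficacy were taken from the concentration-response curves.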
# [7] = qHTS of pediatric cancer cell lines to identify multiple opportunities for drug repurposing: Primary screen for SK-N-MC cells (AID 1347093; active = well fitted curve in the direction sought with a large enough effect; an effect the other way counts as inactive or inconclusive; also: series mostly up to about 46 µM)
# Outline: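 Metabolically active cells were quantified by ATP-dependent luminescence (CellTiter-Glo, 15 min at room temperature) following 48 h treatment. Cells had been plated at 500-1,000 per well and settled for 5 h beforehand.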
# [8] = qHTS of pediatric cancer cell lines to identify multiple opportunities for drug repurposing: Primary screen for BT-37 cells (AID 1347094; active = well fitted curve in the direction sought with a large enough effect; an effect the other way counts as inactive or inconclusive; also: series mostly up to about 57 µM)
# Outline: (§1)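 Luminescence from CellTiter-Glo served as readout of metabolically active cells after 48 h compound exposure. Titrations: MIPE 11-point, from 0.78 nM; NPC 8-point, from 0.59 nM (final). Concentration-response curves came straight from the primary screen.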
# [9] = qHTS of pediatric cancer cell lines to identify multiple opportunities for drug repurposing: Primary screen for NB-EBc1 cells (AID 1347095; active = well fitted curve in the direction sought with a large enough effect; an effect the other way counts as inactive or inconclusive)
# Outline: as §1
# [10] = qHTS of pediatric cancer cell lines to identify multiple opportunities for drug repurposing: Primary screen for U-2 OS cells (AID 1347096; active = well fitted curve in the direction sought with a large enough effect; an effect the other way counts as inactive or inconclusive; also: nearly all actives have a fitted effect of over 50% in size)
# Outline: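 Cells (500-1,000/well) in growth media were settled 5 h at 37 degrees C, then given compounds for 48 h. Viability was read as CellTiter-Glo luminescence. Primary runs used MIPE at 11 points (0.78 nM-46 µM) and NPC at 8 points (0.59 nM-46 µM); follow-ups used 11 points.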
# [11] = qHTS of pediatric cancer cell lines to identify multiple opportunities for drug repurposing: Primary screen for Saos-2 cells (AID 1347097; active = well fitted curve in the direction sought with a large enough effect; an effect the other way counts as inactive or inconclusive; also: nearly all actives have a fitted effect of over 40% in size)
# Outline: as §1
# Sequence of Nucleoprotein (Lymphocytic choriomeningitis virus (strain Armstrong)) (P09992 whole entry, looked up): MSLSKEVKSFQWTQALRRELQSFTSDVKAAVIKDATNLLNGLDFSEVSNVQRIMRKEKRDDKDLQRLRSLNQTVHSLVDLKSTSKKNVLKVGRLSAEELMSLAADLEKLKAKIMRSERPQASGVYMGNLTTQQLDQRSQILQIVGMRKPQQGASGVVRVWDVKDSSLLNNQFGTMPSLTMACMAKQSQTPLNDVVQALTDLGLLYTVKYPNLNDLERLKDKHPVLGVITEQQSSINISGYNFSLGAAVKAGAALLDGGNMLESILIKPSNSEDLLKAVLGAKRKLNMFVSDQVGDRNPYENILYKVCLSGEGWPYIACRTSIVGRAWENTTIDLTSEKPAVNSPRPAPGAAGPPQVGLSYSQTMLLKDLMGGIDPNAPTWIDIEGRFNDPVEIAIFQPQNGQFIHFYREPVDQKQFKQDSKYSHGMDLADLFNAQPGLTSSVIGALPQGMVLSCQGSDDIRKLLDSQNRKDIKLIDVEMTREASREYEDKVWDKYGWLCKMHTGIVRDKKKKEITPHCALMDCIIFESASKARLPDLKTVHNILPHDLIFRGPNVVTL
smiles,measurement,setting,value
C[C@]12CC[C@H]3[C@@H](CCC4=CC(=O)CC[C@@H]43)[C@@H]1CC[C@@H]2O,Potency,[1],inactive
same,Potency,[2],inactive
same,Potency,[3],inactive
same,Potency,[4],inactive
same,Potency,[5],inactive
same,Potency,[6],inactive
same,Potency,[7],inactive
same,Potency,[8],inactive
same,Potency,[9],inactive
same,Potency,[10],inactive
same,Potency,[11],inactive
COC(=O)[C@H]1[C@H]2C[C@@H]3c4[nH]c5cc(OC)ccc5c4CCN3C[C@H]2C[C@@H](OC(=O)/C=C/c2ccc(O)c(OC)c2)[C@@H]1OC,Potency,[2],inactive
CCNC(=O)N1CCN(CCCC(c2ccc(F)cc2)c2ccc(F)cc2)CC1,Potency,[2],inactive
same,Potency,[3],inactive
same,Potency,[4],inactive
Cc1c(C(=O)NN2CCCCC2)nn(-c2ccc(Cl)cc2Cl)c1-c1ccc(Cl)cc1,Potency,[2],inactive
same,Potency,[3],inactive
same,Potency,[4],inactive
OC1C(O)C(O)C(O)C(O)C1O (stereo not drawn),Potency,[2],inactive
same,Potency,[3],inactive
same,Potency,[4],inactive
same,Potency,[5],inactive
C=CCNc1nc(NCC=C)nc(N2CCN(C(c3ccc(F)cc3)c3ccc(F)cc3)CC2)n1,Potency,[2],inactive
same,Potency,[3],inactive
same,Potency,[4],inactive
O=C(OCC(O)CO)c1ccccc1Nc1ccnc2c(C(F)(F)F)cccc12 (stereo not drawn),Potency,[2],inactive
same,Potency,[3],inactive
same,Potency,[4],inactive
same,Potency,[5],inactive
O=c1[nH]sc2cc(Cl)ccc12,Potency,[2],inactive
same,Potency,[3],inactive
same,Potency,[4],inactive
same,Potency,[5],inactive
COc1ccc([C@@H]2Sc3ccccc3NC(=O)[C@@H]2O)cc1,Potency,[2],inactive
COC(=O)Nc1nc2ccc(Sc3ccccc3)cc2[nH]1,Potency,[2],inactive
same,Potency,[3],5440 nM (active)
same,Potency,[4],5440 nM (active)
CC(C(O)c1ccccc1)N(C)CCOC(c1ccccc1)c1ccccc1 (stereo not drawn),Potency,[2],inactive
CCCCC(=O)O[C@]1(C(=O)CO)CC[C@H]2[C@@H]3CCC4=CC(=O)CC[C@]4(C)[C@H]3[C@@H](O)C[C@@]21C,Potency,[2],inactive
same,Potency,[3],inactive
same,Potency,[4],inactive
same,Potency,[5],inactive
CCN(CC)CCNc1ccc(CO)c2sc3ccccc3c(=O)c12,Potency,[2],inactive
COc1cccc2c1C(=O)c1c(O)c3c(c(O)c1C2=O)C[C@@](O)(C(=O)CO)C[C@@H]3O[C@H]1C[C@H](N)[C@H](O[C@@H]2CCCCO2)[C@H](C)O1,Potency,[2],inactive
CCCCc1ccc2nc(NC(=O)OC)[nH]c2c1,Potency,[2],inactive
same,Potency,[3],68.5 nM (active)
same,Potency,[4],38.5 nM (active)
CC(=C(CCOC(=O)C(C)C)SSC(CCOC(=O)C(C)C)=C(C)N(C=O)Cc1cnc(C)nc1N)N(C=O)Cc1cnc(C)nc1N,Potency,[2],inactive
same,Potency,[3],inactive
c1ccc(-c2ccc(C(c3ccccc3)n3ccnc3)cc2)cc1 (stereo not drawn),Potency,[2],inactive
same,Potency,[3],inactive
same,Potency,[4],inactive
Cc1nc2n(c(=O)c1CCN1CCC(C(=O)c3ccc(F)cc3)CC1)CCS2,Potency,[2],inactive
same,Potency,[3],inactive
same,Potency,[4],inactive
C[C@@H](C1=C(CCN(C)C)Cc2ccccc21)c1ccccn1,Potency,[2],inactive
same,Potency,[3],inactive
Nc1nc2ccccc2n1Cc1ccc(F)cc1,Potency,[2],inactive
same,Potency,[3],inactive
CCN(CC)CCOc1ccc(Cc2ccccc2)cc1,Potency,[2],inactive
same,Potency,[3],inactive
same,Potency,[4],inactive
same,Potency,[5],inactive
CCOC(=O)C1=C(C)NC(C)=C(C(=O)OCC)C1c1ccccc1/C=C/C(=O)OC(C)(C)C,Potency,[2],inactive
same,Potency,[3],inactive
same,Potency,[4],inactive
CCN(CC)CCOc1ccc2c(c1)C(=O)c1cc(OCCN(CC)CC)ccc1-2,Potency,[2],inactive
O=C(Nc1ncc([N+](=O)[O-])s1)c1cccs1,Potency,[2],inactive
same,Potency,[3],inactive
same,Potency,[4],inactive
COc1ccc(/C=C/C(=O)c2ccc(OC)cc2OC)cc1,Potency,[2],inactive
same,Potency,[3],inactive
same,Potency,[4],inactive
CC(C)=CCNc1ncnc2c1ncn2[C@@H]1O[C@H](CO)[C@@H](O)[C@H]1O,Potency,[2],inactive
Oc1c(Cl)cc(Cl)cc1Sc1cc(Cl)cc(Cl)c1O,Potency,[2],inactive
same,Potency,[3],inactive
OC[C@H]1O[C@@H](n2cnc3c(=S)nc[nH]c32)[C@H](O)[C@@H]1O,Potency,[2],inactive
CCCCC(CC)COC(=O)C(C#N)=C(c1ccccc1)c1ccccc1 (stereo not drawn),Potency,[2],inactive
CCNC(=O)NCCCOc1cccc(CN2CCCCC2)c1,Potency,[2],inactive
same,Potency,[3],inactive
same,Potency,[4],inactive
same,Potency,[5],inactive
CCOc1ccc(Cc2nccc3cc(OCC)c(OCC)cc23)cc1OCC,Potency,[2],inactive
same,Potency,[3],inactive
same,Potency,[4],inactive
C/C=C/C(=O)N(CC)c1ccccc1C,Potency,[2],inactive
same,Potency,[3],inactive
same,Potency,[4],inactive
same,Potency,[5],inactive
Cc1ccc2c(Br)cc(Br)c(O)c2n1,Potency,[2],inactive
COCCOC(=O)C1=C(C)NC(C)=C(C(=O)OC/C=C/c2ccccc2)C1c1cccc([N+](=O)[O-])c1 (stereo not drawn),Potency,[2],inactive
same,Potency,[3],inactive
same,Potency,[4],inactive
CCc1ccc(C(=O)C(C)CN2CCCCC2)cc1 (stereo not drawn),Potency,[2],inactive
same,Potency,[3],inactive
same,Potency,[4],inactive
same,Potency,[5],inactive
CC1CCc2cc(F)cc3c(=O)c(C(=O)O)cn1c23 (stereo not drawn),Potency,[2],inactive
same,Potency,[3],inactive
same,Potency,[4],inactive
same,Potency,[5],inactive
COC(=O)C1=C(C)NC(C)=C(C(=O)OC(C)(C)CN(C)CCC(c2ccccc2)c2ccccc2)C1c1cccc([N+](=O)[O-])c1 (stereo not drawn),Potency,[2],inactive
same,Potency,[3],inactive
same,Potency,[4],inactive
Cc1ccc(O)cc1,Potency,[2],inactive
same,Potency,[3],inactive
same,Potency,[4],inactive
same,Potency,[5],inactive
NC(=O)C1(N2CCCCC2)CCN(CCCN2c3ccccc3CCc3ccc(Cl)cc32)CC1,Potency,[2],inactive
CCCCOc1cc(C(=O)NCCN(CC)CC)c2ccccc2n1,Potency,[2],inactive
same,Potency,[3],inactive
CCN[C@@H]1C[C@H](N)[C@@H](OC2OC(CN)=CCC2N)[C@H](O)[C@H]1O[C@H]1OC[C@](C)(O)[C@H](NC)[C@H]1O (stereo partly drawn),"activity change, negative = inhibition",[2],-2.08% [at 0.757 µM]
same,"activity change, negative = reduced viability",[3],-5.5% [at 0.757 µM]
same,"activity change, negative = lower viability",[4],0.253% [at 0.757 µM]
same,"activity change, negative = inhibition",[5],10% [at 0.757 µM]
CCN(CC)CCOc1ccccc1C(=O)CCc1ccccc1,Potency,[2],inactive
same,Potency,[3],inactive
same,Potency,[4],inactive
same,Potency,[5],inactive
C=C1c2cccc(O)c2C(O)=C2C(=O)[C@]3(O)C(O)=C(C(N)=O)C(=O)[C@@H](N(C)C)[C@@H]3[C@@H](O)[C@H]12,Potency,[2],inactive
same,Potency,[3],inactive
same,Potency,[4],inactive
same,Potency,[5],inactive
COc1cccc(CCc2ccccc2OCC(CN(C)C)OC(=O)CCC(=O)O)c1 (stereo not drawn),Potency,[2],inactive
same,Potency,[3],inactive
same,Potency,[4],inactive
same,Potency,[5],inactive
Cl/C(=C\n1cncn1)c1ccc(Cl)cc1Cl,Potency,[2],inactive
same,Potency,[3],inactive
same,Potency,[4],inactive
same,Potency,[5],inactive
O=C1c2ccccc2C(=O)C1c1ccc(Br)cc1,Potency,[2],inactive
same,Potency,[3],inactive
same,Potency,[4],inactive
same,Potency,[5],inactive
CC1=C(C(=O)OC(C)C)C(c2cccc([N+](=O)[O-])c2)C(C(=O)OC2CN(C(c3ccccc3)c3ccccc3)C2)=C(N)N1 (stereo not drawn),Potency,[2],inactive
same,Potency,[3],inactive
same,Potency,[4],inactive
same,Potency,[5],inactive
CO[C@]1(NC(=O)CSC(F)F)C(=O)N2C(C(=O)O)=C(CSc3nnnn3CCO)CO[C@H]21,Potency,[2],inactive
same,Potency,[3],inactive
same,Potency,[4],inactive
same,Potency,[5],inactive
